Bioassay records: PubChem BioAssay, National Center for Advancing Translational Sciences (NCATS)
TRHR agonist – activates the human TRH receptor | P34981 | TRHR cells, calcium flux fluo-8, FDSS agonist mode | activation, % at 2 µM | 360,000 tested, 0.18% active
Target sequence (P34981 whole entry, looked up): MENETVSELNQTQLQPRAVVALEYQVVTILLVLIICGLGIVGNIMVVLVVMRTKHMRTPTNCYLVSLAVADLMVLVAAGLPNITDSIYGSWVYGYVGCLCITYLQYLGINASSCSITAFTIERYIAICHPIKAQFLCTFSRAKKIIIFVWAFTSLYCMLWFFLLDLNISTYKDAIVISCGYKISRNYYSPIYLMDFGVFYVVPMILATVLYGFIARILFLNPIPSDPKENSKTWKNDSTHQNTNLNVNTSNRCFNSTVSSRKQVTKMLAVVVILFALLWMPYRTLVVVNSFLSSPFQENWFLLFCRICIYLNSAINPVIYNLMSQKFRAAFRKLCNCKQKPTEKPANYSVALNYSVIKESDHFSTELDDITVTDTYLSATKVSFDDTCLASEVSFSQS
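In this calcium-flux screen, cells bearing human TRHR are dye-loaded with fluo-8, baselined for 10 cycles, then exposed to library compounds; positive kinetic calcium responses during the agonist phase mark hits, with TRH as control.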
D1 potentiator – potentiators of human D1 dopamine receptor. 360,000 tested, 0.036% active. potentiation, % at 10 µM. P21728. HEK293 TREx D1 cells, calcium flux, dopamine EC20 potentiation; in the data active means potentiation above about 30%
TRHR enhancer – allosterically enhances the human TRH receptor; 360,000 tested, 0.66% active; P34981; enhancement, % at 2 µM; AID 493056; TRHR cells, fluo-8 calcium fluorescence, EC20 TRH enhancement; in the data active means enhancement above about 30%
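TRHR-expressing cells loaded with fluo-8 calcium dye were read kinetically (ex 480/em 530) during compound addition, then stimulated with an EC20 of TRH (10 nM final). Enhancement of the Gq-mediated intracellular calcium response was scored.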
D1 agonist – activates the human D1 dopamine receptor. P21728. HEK293 T-REx D1 cells, calcium flux, agonist mode. activation, % at 2 µM. 360,000 tested, 1% active. AID 504660
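Tetracycline-induced HEK293 TREx D1 cells, force-coupled to calcium signalling, were dye-loaded with a no-wash calcium kit. Compound was pin-added after a 10 s baseline. Fluorescence was read kinetically at 1 cycle/s for 180 s, with calcium rises flagged as agonism.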
D1 antagonist – human D1 dopamine receptor antagonism; HEK293 TREx D1 cells, calcium flux, dopamine EC80; stronger effect = lower value; activity change, negative = inhibition, % at 10 µM; 360,000 tested, 3.2% active; in the data active means activity change below about -30%
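Inducible Hek293 Trex D1 cells (tetracycline, overnight, 30 C). Calcium dye 30–90 min RT. Antagonist mode: EC80 dopamine added after 180 s compound read.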
Glioma ERSR ind – ER stress response induction in glioma; U87-MG GRP78 promoter luciferase reporter, 16 h; Potency, µM, actives largely listed as activators; 420,000 tested, 0.02% active; active means well fitted activation curve with a large enough effect; inconclusive means small, poorly fitted or top-dose-only effect; inactive means no such curve, though single readings can be large or run the other way; further: series mostly up to about 76 µM; nearly all actives have a fitted effect of over 35% in size
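ERSR induction read as luciferase luminescence (Bright-Glo, 10 min at room temperature) in stably transfected human U87-MG glioma cells exposed to compounds for 16 h, using GRP78 as sensor.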
Hits are given with their value; i = inactive; ? = inconclusive; nt = not tested or not shown. Only some compounds are listed: those with a hit (about 4% of all), similar ones and a draw of the others. Unless noted, no stated cut-off is given here; in the data, active means activation above about 30%; inactive means the rest.

SMILES | TRHR agonist | D1 potentiator | TRHR enhancer | D1 agonist | D1 antagonist | Glioma ERSR ind
CC(=O)Nc1ccc(S(=O)(=O)NCC2CCC(C(=O)NCCCN(C)Cc3ccccc3)CC2)cc1 (stereo not given) | i | i | i | i | i | i
COc1ccc(NC(=O)CCNS(=O)(=O)c2cc(Br)cnc2N)c(OC)c1 | i | i | i | i | i | i
COc1ccccc1N1CCN(C(=O)c2ccco2)CC1 | i | i | 30.7 | i | i | i
COc1cccc(NC(=S)NN2CCN(C)CC2)c1 | i | i | i | i | i | i
CCOC(=O)C1=C(O)/C(=C/c2ccccn2)SC1=Nc1ccc(Cl)cc1 | i | i | i | i | -33.5 | i
CC1CCN(CCCC(=O)c2ccc(F)cc2)CC1 | nt | nt | nt | nt | nt | i
CC1CCCC(NC(=O)Cn2c(Cl)nc3c2c(=O)n(C)c(=O)n3C)C1C (stereo not given) | nt | nt | nt | nt | nt | i
COc1cc2nc(CN(CCO)C3CS(=O)(=O)CC3O)nc(N3CCCCC3)c2cc1OC (stereo not given) | nt | nt | nt | nt | nt | i
Cn1c(=O)[nH]c(=O)c2c1nc(CN1CCN(c3ccccc3F)CC1)n2CCCc1ccccc1 | i | i | i | i | i | i
CCc1cc(-c2[nH]ncc2-c2ccc3c(c2)OCO3)c(O)cc1O | i | i | i | i | i | i
Cn1c(=O)c(NC2CCCCC2)c2c3c(cccc31)C(=O)c1ccccc1-2 | 218.9 | i | i | 454.8 | -68.0 | i
O=C(Nc1ccc(N2CCOCC2)c(Cl)c1)c1cccnc1 | i | i | i | i | i | i
Cc1ccc(Cl)cc1-n1ncc2c(NCCCc3ccccc3)ncnc21 | i | i | i | i | -36 | i
CC1(C)C=C(c2ccc(C=O)s2)CC(C)(C)N1C=O | i | i | i | i | -31.1 | i
CN(C)c1ccc(-c2ccc(C3C4C=CCCC4(C)C(=O)N3Cc3ccccc3)c(F)c2)cc1 (stereo not given) | nt | nt | nt | nt | nt | i
O=C(Cn1c(=O)cnc2ccccc21)NNC(=O)c1ccccc1Cl | i | i | i | i | i | i
Cc1cc(C)cc(NC(=O)C2CCN(S(=O)(=O)c3c(C)n[nH]c3C)CC2)c1 | i | i | i | i | -77 | i
CC(C)C(NS(=O)(=O)c1cccc(C(F)(F)F)c1)C(=O)NCc1cccs1 (stereo not given) | i | i | i | i | i | i
CCOC(=O)/C(=C/C=C1\Sc2cc(OCC)c(OCC)cc2N1CC)C(C)=O | 244.1 | i | 48.1 | 215.9 | -30.3 | i
COc1ccc(N2CCN(C(=O)COC(=O)c3cc(S(=O)(=O)N(C)C)ccc3N3CCCC3)CC2)cc1 | i | i | i | i | -48 | i
CCOC(=O)C1CCCN(c2c(N3CCN(c4ccccn4)CC3)c(=O)c2=O)C1 (stereo not given) | i | i | i | i | -52 | i
COc1ccc(S(=O)(=O)n2cccc2)c(OC)c1 | i | i | 32.3 | i | i | i
COc1ccc(-c2noc(-c3ccc(N4CCOCC4)c([N+](=O)[O-])c3)n2)cc1OC | i | i | i | i | i | i
O=C(CNC(=O)c1ccccc1)N/N=C/c1ccccc1Cl | i | 32 | i | i | i | i
Nc1cc(S(=O)(=O)N2CCOCC2)ccc1Oc1cccc(Br)c1 | i | i | i | i | -44 | i
SMILES | TRHR agonist | D1 potentiator | TRHR enhancer | D1 agonist | D1 antagonist | Glioma ERSR ind
O=C(CCCN1CCC(O)(c2cccc(C(F)(F)F)c2)CC1)c1ccc(F)cc1 | i | i | i | 61 | i | i
OC(CNCCc1ccccc1)COc1ccc(OCC(O)CNCCc2ccccc2)cc1 (stereo not given) | i | i | i | 34 | i | i
Cc1nc(C(=O)NCc2ccccc2)sc1C1(C)CC(c2ccccc2)=NO1 (stereo not given) | i | i | i | 39.3 | i | i
COC(=O)CN1C(c2cccc(Cl)c2)=Nc2ccc(Cl)cc2C1c1ccccc1 (stereo not given) | i | i | i | i | i | i
O=C(COc1ccccc1C(=O)Nc1cccnc1)Nc1ccc(Br)cc1 | nt | nt | nt | nt | nt | i
Cc1cccc(-n2c(C)nnc2SCC(=O)NC(C)c2ccco2)c1 (stereo not given) | nt | nt | nt | nt | nt | i
